# Source: PubChem BioAssay AID651791 (National Center for Advancing Translational Sciences (NCATS), 2012)
# Inconclusive results are not listed. Active and inactive are the calls of the source. Calls follow the shape of the dose curve; as a rule, active = well fitted inhibition curve with a large enough effect; inconclusive = small, poorly fitted or top-dose-only effect; inactive = no such curve, though single readings can be large or run the other way.
# Assay: InCell qHTS Assay for Inhibitors of the mTORC1 Signaling Pathway in MEF (Tsc2-/-, p53-/-) Cells: Hit Validation;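 also: phospho-S6 Ser235/236 signal normalized to propidium iodide cell count per well; nearly all actives have a fitted effect of over 75% in size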
# Details: phospho-rpS6 immunofluorescence, 24 h; activity change, negative = inhibition: at 38.3 µM (top of the series)
# Potency is read from the fitted curve at half-maximal effect.
SMILES,"activity change, negative = inhibition",Potency
CCOC(=O)c1ccc(-c2ccc(/C=C(\C#N)c3nc4ccc(C)cc4[nH]3)o2)cc1,-100%,–
Cc1c(C(=O)OC2CCCCC2)[nH]c2c1C(=O)CC(c1ccccc1)C2 (configuration not stated),-24.8%,–
CCCCOc1ccc(Cn2c(=O)sc3ccccc32)cc1,-100%,–
CCCCOc1cccc(C(=O)N2CCN(CCc3ccncc3)CC2)c1,-100%,–
CCN1CCC(N(Cc2ccc(F)cc2)C(=O)Nc2ccc(C)c(F)c2)CC1,-100%,–
COc1cc(C(=O)n2nc(C)c(Sc3ccc(Cl)cc3)c2C)cc(OC)c1OC,-100%,–
O=C(Cn1c(=O)c2cccn2c2ccccc21)NCc1ccccc1F,-100%,–
COc1ccc(CCNC(=O)C(C)n2nc(C)c3sc4ccccc4c3c2=O)c(OC)c1 (configuration not stated),-100%,–
CCN(CCCNC(=O)c1cc2c(=O)[nH]c3ccccc3c2s1)c1ccccc1,-100%,–
CCc1ccc2ncc(S(=O)(=O)c3ccc(Cl)cc3)c(N3CCN(CC)CC3)c2c1,-100%,–
CCc1cccc(NC(=O)c2oc3ccc4c(c3c2C)C(=O)CC(C)(C)O4)c1,-100%,–
Cc1ccc(Nc2nc(C(N)=O)c(NC(=O)c3ccccc3Br)s2)cc1,-17.8%,–
O=C(CN1C(=O)C(c2ccc(F)cc2)=NC12CCCCCC2)Nc1ccccc1Cl,-100%,–
COc1ccc(OC)c(NC(=O)c2nnn(CC(=O)Nc3ccc(C(C)C)cc3)c2N)c1,-100%,–
CN1CCN(C2(CNC(=O)COc3ccc(C(C)(C)C)cc3)CCCCC2)CC1,-100%,–
COc1cc(C2CC(=O)Nc3cc4c(cc32)OCCO4)cc(Br)c1OC (configuration not stated),-100%,–
O=S(=O)(NCC(c1ccco1)N1CCN(c2ccc(F)cc2)CC1)c1ccccc1 (configuration not stated),-100%,–
CCOc1ccc(S(=O)(=O)NCCc2sc(-c3ccc(C)cc3)nc2C)cc1,-100%,–
O=C(Nc1ccc(-c2cc(C(F)(F)F)nn2-c2ccccc2)cc1)c1cccc(F)c1,-100%,–

SMILES,"activity change, negative = inhibition",Potency
N#C/C(=C\c1ccc(-c2ccc(F)cc2F)o1)c1nc2ccccc2[nH]1,-27.3%,–
CCS(=O)(=O)c1ncc(Cl)c(C(=O)NCc2ccccc2)n1,–,10.4 µM (active)
Cc1ccc(S(=O)(=O)c2nnn3c2nc(NCc2cccs2)c2sccc23)cc1,-100%,–
COc1ccc(C(=O)c2sc(Nc3ccccc3)nc2N)cc1,-100%,–
O=C(Nc1ccc(Cl)c(C(F)(F)F)c1)c1ccc2c(c1)CCN2S(=O)(=O)c1ccccc1,-100%,–
CCOc1ccc(-c2nc(SCC(=O)c3ccccc3)n[nH]2)cc1,-2.9%,–
CCCOCc1cc(CN2CCN(c3ccccc3OC)CC2)c(O)c2ncccc12,–,11.7 µM (active)
Cc1ccccc1S(=O)Cc1ccc(C(=O)N2CCN(c3cccc(C)c3C)CC2)o1 (configuration not stated),-28.4%,–
CCCC1=Nc2cc(C(=O)NCc3ccccc3)ccc2Sc2ccccc21,-100%,–
CCOC(=O)N1CCN(Cc2nc3cc(NC(=O)c4ccc([N+](=O)[O-])cc4)ccc3n2C(C)C)CC1,-100%,–
Cc1cccc(Nc2nnc(-c3ccc(C)c(S(=O)(=O)N4CCN(C)CC4)c3)c3ccccc23)c1,-100%,–
Cc1nc2ccc(S(=O)(=O)CCC(=O)Nc3ccc(Cl)cc3)cc2s1,-100%,–
CCOc1cc(-c2nnc(SCC(=O)NCc3ccccc3)nc2-c2ccc(OC)c(OCC)c2)ccc1OC,-100%,–
O=C1c2[nH]nc(-c3ccccc3O)c2C(c2ccc(Cl)cc2)N1CCc1ccccc1 (configuration not stated),-21.4%,–
O=c1oc2ccccc2cc1-c1cn2cc(Cc3ccccc3F)sc2n1,-100%,–
Cc1nn(C(C)C(=O)NC2CCCCC2)c(=O)c2c1sc1ccccc12 (configuration not stated),-100%,–
CCN(CC)CC(C)CNC(=O)c1cc(-c2ccc(Br)s2)nc2ccccc12 (configuration not stated),-14.3%,–
COc1ccc(CCN2C(=O)c3[nH]nc(-c4ccccc4O)c3C2c2cccc(OC)c2)cc1 (configuration not stated),-28.2%,–
